Shown is part of a subset that was picked to be rich in hits.
IDE exosite inh = displaces the probe from the exo-site of human IDE; purified IDE, FL-6b probe fluorescence polarization; active compounds read low; AID 1259349; z-score at 20 µM; P14735; 17,000 tested, 6.3% active;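 active means z-score of -3 or lower, meaning strong loss of probe binding signal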;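 further: His-tagged human IDE residues 42-1019 made in E. coli with 30 nM FL-6b probe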
* marks the source's active call; other numbers are inactive results; ! = not active in a repeat.

SMILES | IDE exosite inh
COc1cccc(C#Cc2ccc([C@@H]3[C@H]4CN(C(=O)C5CC5)CC(=O)N4[C@H]3CO)cc2)c1 | -0.064
C[C@H]1CN([C@@H](C)CO)C(=O)c2ccccc2-c2ccccc2CO[C@@H]1CN(C)C(=O)Nc1cccc(C(F)(F)F)c1 | 0.52
CO[C@H](CN(C)Cc1ccc2c(c1)OCO2)[C@@H](C)CN(C(=O)Nc1ccc(F)cc1)[C@H](C)CO | 0.62
CN(C[C@H]1N[C@@H](CO)[C@H]1c1ccc(-c2cccnc2)cc1)C(=O)CC1CC1 | 3.8
Fc1ccccc1CN1[C@@H]2CNC[C@H]1C2c1ccc(-c2ccncc2)cc1 (some centres not stated) | 0.88
COc1cccc(C#Cc2ccc([C@@H]3[C@@H](CO)N(C(=O)C4CC4)[C@H]3C#N)cc2)c1 | 0.92
CN1CCCCN2[C@H](CO)[C@@H](c3ccc(C#CC4(O)CCCC4)cc3)[C@H]2C1 | 3.3
COc1cccc(C#Cc2ccc([C@@H]3[C@@H](CO)N4C(=O)CN(C(=O)Cc5ccccc5)C[C@H]34)cc2)c1 | 2.2
CCCNC(=O)N1CC2(CN(C(=O)c3cnccn3)C2)c2c([nH]c3cc(OC)ccc23)[C@H]1CO | 1.2
OC[C@@H]1[C@H](c2ccc(-c3ccccc3F)cc2)[C@@H]2CN(Cc3cccnc3)CCCCN12 | -1.2
O=C(c1ccncc1)N1CC(=O)N2[C@@H](CO)[C@H](c3ccc(-c4ccccc4F)cc3)[C@@H]2C1 | -4.8*
O=C(Nc1cccc(F)c1)N1CC(=O)N2[C@@H](CO)[C@H](c3ccc(C#CC4CC4)cc3)[C@@H]2C1 | -0.57
COc1ccccc1C#Cc1ccc([C@H]2[C@H]3CN(CCC(F)(F)F)CCCCN3[C@H]2CO)cc1 | -7.2*
CCN(C[C@@H]1N[C@@H](CO)[C@H]1c1ccc(-c2cccc(F)c2)cc1)C(=O)COC | 2.6
CC(C)C#Cc1ccc([C@H]2[C@H](CO)N3C(=O)CN(C(=O)c4ccc5c(c4)OCO5)C[C@@H]23)cc1 | -1.3
COc1cccc(NC(=O)N2[C@@H]3CNC[C@H]2C3c2ccc(-c3cccc(OC)c3)cc2)c1 (some centres not stated) | -7.3*!
C/C=C/c1ccc([C@H]2[C@@H](CO)N(C(C)=O)[C@@H]2CN(CCC)C(=O)C2CCC2)cc1 | 2.7
OC[C@H]1[C@@H](c2ccc(-c3ccccc3)cc2)[C@@H]2CN(CCC(F)(F)F)CCCCN12 | -0.54
C/C=C/c1ccc([C@@H]2[C@@H](CO)N(C(C)=O)[C@H]2CN(C)S(C)(=O)=O)cc1 | 4.5
Cc1cccc(S(=O)(=O)N2C[C@H]3[C@@H](c4ccccc42)[C@@H](CO)N3C(=O)c2ccccc2)c1 | 0.35
CO[C@@H]1CN(C)C(=O)c2cc(NC(=O)c3cnccn3)ccc2OC[C@H](C)NC[C@H]1C | -0.012
COCC(=O)N1[C@H](C#N)[C@@H](c2ccccc2-c2ccccc2F)[C@H]1CO | -0.079
COc1ccc(-c2ccc([C@@H]3[C@@H](CO)N4C(=O)CN(C(=O)c5cccnc5)C[C@@H]34)cc2)cc1 | 0.76
COc1ccc(-c2ccc([C@H]3[C@H](C#N)N(C(=O)c4cccc(F)c4)[C@H]3CO)cc2)cc1 | 2.6
CCS(=O)(=O)N1CCCCN2[C@H](CO)[C@H](c3ccc(-c4ccccc4F)cc3)[C@@H]2C1 | 1.2
SMILES | IDE exosite inh
O=C(C1CCC1)N1CC(=O)N2[C@H](CO)[C@H](c3ccc(-c4ccccc4F)cc3)[C@H]2C1 | -11*
CO[C@@H]1CN(C)C(=O)c2cc(NC(=O)c3ccc(Oc4ccccc4)cc3)ccc2OC[C@@H](C)NC[C@H]1C | -14*
COc1ccccc1-c1ccc(C2[C@H]3CNC[C@@H]2N3C(=O)Nc2ccccc2F)cc1 (some centres not stated) | -11*
CC=Cc1ccc2n(c1=O)C[C@H]1[C@H](CO)[C@@H](C(=O)NCC(F)(F)F)N(C(=O)c3cccnc3)[C@@H]21 (mixture of isomers) | -0.33
O=C(C1CCC1)N1CC(=O)N2[C@H](CO)[C@@H](c3ccc(Br)cc3)[C@H]2C1 | -0.54
O=S(=O)(Cc1ccccc1)N1CCCCN2[C@H](CO)[C@@H](c3ccc(C#Cc4ccccc4)cc3)[C@@H]2C1 | -0.14
COCC#Cc1ccc([C@@H]2[C@H](CO)N3C(=O)CN(C(=O)CN4CCOCC4)C[C@@H]23)cc1 | 0.78
C[C@@H]1CN([C@H](C)CO)C(=O)c2cc(/C=C/c3ccccc3)cnc2O[C@H]1CN(C)S(=O)(=O)c1ccccc1F | -4.6*
COc1ccc(-c2ccc([C@@H]3[C@@H](CO)N4C(=O)CN(C(=O)C5CCCC5)C[C@@H]34)cc2)cc1 | -0.91
COCC(=O)N1[C@@H](C#N)[C@@H](c2ccc(C#Cc3ccccc3F)cc2)[C@@H]1CO | 0.64
CCCC#Cc1ccc([C@@H]2[C@@H](CO)N3CCCCN(C(=O)NC4CCCC4)C[C@@H]23)cc1 | 1.3
O=C(c1cccnc1)N1CC(=O)N2[C@H](CO)[C@@H](c3ccc(-c4cccnc4)cc3)[C@H]2C1 | 0.23
CN(C)C(=O)c1cccc(-c2ccc([C@H]3[C@@H](CO)N(C(=O)C4CC4)[C@H]3C#N)cc2)c1 | 1.5
O=C(C1CCC1)N1CC(=O)N2[C@H](CO)[C@H](c3ccc(C#Cc4cccc(F)c4)cc3)[C@@H]2C1 | -2.8
COc1cccc(-c2ccc([C@@H]3[C@H]4CN(C(=O)C5CC5)CC(=O)N4[C@H]3CO)cc2)c1 | -11*
CCCNC(=O)N1[C@H](CO)[C@@H](c2ccc(C3=CCCC3)cc2)[C@@H]1CN(C)C(C)=O | 1.8
C/C=C/c1ccc([C@H]2[C@@H](CO)N(C(=O)COC)[C@@H]2CNC(=O)C2CCC2)cc1 | 3.2
COc1ccc(C#Cc2ccc([C@H]3[C@@H](CO)N4C(=O)CN(C(=O)C5CCOCC5)C[C@@H]34)cc2)cc1 | 4.3
O=C(Cc1cccnc1)N1CC(=O)N2[C@H](CO)[C@@H](c3ccc(-c4cccc(F)c4)cc3)[C@@H]2C1 | -3.4*
Cc1ccccc1-c1ccc([C@@H]2[C@@H](CO)N3C(=O)CN(C(=O)Nc4ccc(F)cc4)C[C@H]23)cc1 | -1.4
CCCNC(=O)C[C@H]1CC[C@@H]2[C@@H](COc3ccc(NC(=O)CC)cc3C(=O)N2C)O1 | -0.058
CCCNC(=O)N1[C@H](C#N)[C@@H](c2ccccc2C2=CCCC2)[C@@H]1CO | 2.1
COc1ccc(-c2ccccc2[C@@H]2[C@H](C#N)N(C(=O)c3cccnc3)[C@H]2CO)cc1 | -0.54
CN(C[C@H]1[C@@H](c2ccccc2)[C@@H](CO)N1C(=O)C1CCC1)C(=O)c1ccncc1 | -2.1
O=C(Nc1ccc2c(c1)OCO2)N1[C@@H]2CNC[C@H]1C2c1ccc(-c2cccnc2)cc1 (some centres not stated) | -2.1
COc1ccccc1-c1ccccc1[C@@H]1[C@@H](CO)N(C(=O)CN(C)C)[C@H]1C#N | 0.12
COc1cccc(C#Cc2ccc([C@@H]3[C@@H](C#N)N(C(=O)c4ccccn4)[C@@H]3CO)cc2)c1 | -1.3
C[C@@H]1CCn2cc(nn2)COC[C@@H](Cc2ccccc2)NC1=O | 0.082
COc1ccc(C#Cc2ccc([C@H]3[C@@H](CO)N4C(=O)CN(C(=O)c5ccc(F)cc5)C[C@H]34)cc2)cc1 | 0.48
O=C(Cc1ccccn1)N1CC(=O)N2[C@H](C1)[C@@H](c1ccc(C#CC3CC3)cc1)[C@@H]2CO | -3.1*

Compound activity (PubChem)
